ClpP mod – qHTS Assay for Activators of ClpP | ATP-dependent Clp protease proteolytic subunit (Bacillus subtilis (strain 168)), P80244 | purified B. subtilis ClpP, FRET peptide cleavage, 20 min | Potency, µM (series often up to 57.5 µM), for the others: at the top dose activity change, negative = active | hit rate 1.9% among 340,000; active = well fitted falling curve with a large enough effect; inconclusive = small, poorly fitted or top-dose-only effect; inactive = no such curve, though single readings can be large or run the other way; also: potency is read from the fitted curve at half-maximal effect; the source files actives as falling curves though it sought activators and does not explain the sign; nearly all actives have a fitted effect of over 65% in size
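ClpP 10 microg/mL final, pH 8 Tris/KCl buffer with BSA, glycerol, Tween-20; compound pinned in; FRET-FV substrate; RT 20 min; Ex320/Em430; ΔFRET vs ADEP 5.8 microM, DMSO, no enzyme.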
CBFb RUNX1 block – blocks binding between human CBF-beta and RUNX1; Q01196+Q13951; AlphaScreen CBFb-His/RUNX1-biotin binding, biochemical; Potency, µM (highest dose often 59.8 µM), for inactives: at the top dose activity, negative = inhibition, most hits filed as inhibitors; 230,000 tested, under 10 active; AID 1477; also: % of control where 0% means no effect
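Bead-based AlphaScreen assay; binding partners His-tagged CBF-beta and biotinylated RUNX1 at 30 nM each. Compound exposure 15 min after a 20-min protein preincubation; bead step 90 min; all steps at room temperature.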
a7 integrin act – activates integrin-mediated alleviation for muscular dystrophy; hit rate 0.064% among 350,000; Potency, µM (highest dose often 38.3 µM), for inactives: at the highest dose activation, hits mostly activators; alpha7betagal myoblasts, beta-gal FDG fluorescence, 48 h;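 also: potency is read from the fitted curve at half-maximal effect; 100% = response of the positive control SU9516; nearly all actives have a fitted effect of over 60% in size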
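Alpha7betagal+/- myoblasts (passage 13) were plated 16-24 hr, then exposed to compounds (1:260 dilution of DMSO stock) for 48 hours at 37C. After MPER lysis, β-galactosidase reporter activity was read as FDG fluorescence (ex 480/em 540) after 30 minutes.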
Anesthetic bind – binds horse apoferritin like a general anesthetic; apoferritin/1-aminoanthracene competitive binding, fluorescence; hit rate 0.074% among 350,000; Potency, µM (top dose mostly 77.5 µM), without a hit: at the top dose activity change, negative = displacement, hits mostly inhibitors; also: potency is read from the fitted curve at half-maximal effect; % is scaled to controls: 0 for no effect and ±100 for the full control effect; nearly all actives have a fitted effect of over 20% in size
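Apoferritin-based anesthetic binding model; compound displacement of fluorescent 1-AMA measured as endpoint fluorescence after 10 minutes at room temperature, scaled to free-ligand and complex controls.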
N370S GC mod – inhibits or activates N370S mutant glucocerebrosidase | Potency, µM (doses to about 59.4 µM), inactives show top-dose activity change, negative = inhibition, hits mostly inhibitors | P04062 | AID 2101 | hit rate 0.092% among 330,000 | N370S GC spleen homogenate, 4MU-glucoside fluorescence;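 also: potency is read from the fitted curve at half-maximal effect; 0% = full enzyme activity and -100% = no enzyme basal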
GRP78 ERSR act – ER stress response induction in glioma; U87-MG GRP78 promoter luciferase reporter, 16 h; Potency, µM, for the others: at the highest dose activation, usual class: activators; hit rate 0.02% among 420,000; AID 602332; also: potency is read from the fitted curve at half-maximal effect; series mostly up to about 76 µM; % of control where 0% means no effect; nearly all actives have a fitted effect of over 35% in size
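Stably transfected U87-MG glioma cells carrying a GRP78-based luciferase sensor; 16 h compound incubation. Luminescence end-point read 10 min after Bright-Glo addition at room temperature.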
The depositor's hits bear a star; ? = inconclusive; nt = no result given; [ ] = another dose, or the depositor's remark. The sample as a whole holds a higher share of hits than the screen did. Unless noted, calls follow the shape of the dose curve; as a rule, active = well fitted curve in the direction sought with a large enough effect; inconclusive = small, poorly fitted or top-dose-only effect, or another doubt; inactive = no such curve, though single readings can be large; an effect the other way counts as inactive or inconclusive.

SMILES	ClpP mod	CBFb RUNX1 block	a7 integrin act	Anesthetic bind	N370S GC mod	GRP78 ERSR act
O=C(CSc1nnc(-c2ccccc2)c(-c2ccccc2)n1)N1CCOCC1	1%	4%	16%	-15%	-11%	-3%
CC(=O)NC1=CC(=O)c2nonc2C1=O	?	nt	nt	nt	nt	-10%
COc1ccc(CC(=O)Nc2ccc(-c3cn4ccc(C)cc4n3)cc2)cc1	16µM*	-1%	-17%	8%	?	-4%
C=CCOc1c(CNc2cccc(C(=O)O)c2)cccc1OCC	32µM*	-1%	-12%	-4%	15%	8%
CCc1ccc(CNC(=O)c2cnc(N3CCCCC3)c3ccccc23)cc1	32µM*	nt	nt	106%	nt	-4%
Cc1cccc(N2CCN(C(=O)Cn3c(-c4cccs4)cc4ccccc43)CC2)c1C	16µM*	nt	nt	1%	nt	-4%
OC(CNCCC1C=Nc2ccccc21)Cn1c2ccc(Cl)cc2c2cc(Cl)ccc21 (stereo not drawn)	28µM*	4%	-69%	0%	9%	-14%
COc1ccc(CC(=O)Nc2ccc(-c3cn4cccc(C)c4n3)cc2)cc1OC	?	-12%	6%	-4%	-8%	-7%
Cn1cnc([N+](=O)[O-])c1Sc1nc(N)nc2c1ncn2Cc1ccccc1	32µM*	nt	-41%	nt	nt	11%
O=C(CCS(=O)(=O)c1nc(-c2cccs2)cc(C(F)(F)F)n1)Nc1ccc(Br)cc1	32µM*	nt	nt	-16%	nt	-11%
Brc1ccc2[nH]c3c(N4CCc5ccccc5C4)ncnc3c2c1	32µM*	2%	-15%	-5%	9%	-7%
CN(C)/C=N/c1nc2nccc(-c3cccnc3)n2n1	nt	-1%	-2%	166%	13%	-3%
CC1(c2ccccn2)Nc2ccccc2-c2nc3ccccc3n21 (stereo not drawn)	22%	1%	6%	78%	?	3%
CCc1ccc(CNC(=O)c2sc3nc[nH]c(=O)c3c2C)cc1	-14%	nt	nt	-13%	nt	-3%
CCCNC(=S)N(Cc1ccccc1)Cc1nc2ccccc2c(=O)[nH]1	28µM*	-6%	-7%	-5%	25%	1%
O=C(Nc1cccc2ccccc12)N1CCN(c2ccccc2)CC1	-7%	2%	25%	6%	-5%	-1%
Nc1ccc(N2CCCCC2)c2nonc12	0%	0%	-10%	-11%	0%	9%
Cc1cc(C(Br)(Br)Br)nc2ccccc12	1%	nt	nt	nt	nt	-11%
COCn1c(-c2ccc(OC)c(OC)c2)nc2ccccc21	28µM*	4%	8%	-24%	5%	9%
COc1ccc(OC)c(/C=C/c2ccc3ccccc3[n+]2C)c1	1%	nt	nt	nt	nt	-6%
CSc1ccc2cc(CNCc3ccccc3F)c(N3CCCC(CO)C3)nc2c1 (stereo not drawn)	nt	nt	nt	nt	nt	-3%
CCN(CC)CCNC(=O)c1c2c(nc3ccccc13)C(=O)N(C1CCCCC1)C2	28µM*	nt	nt	-8%	nt	-2%
COC(=O)c1ccccc1NC1OC(=O)c2ccccc21 (stereo not drawn)	32µM*	6%	4%	-9%	0%	-1%
O=C(CCNC(=O)c1ccc(Br)o1)NCc1ccc(Cl)cc1	1%	2%	-6%	-11%	?	-1%
Clc1ccccc1C1Nc2cccc3cccc(c23)N1	-1%	nt	26%	-11%	-12%	0%
O=C(c1ccco1)N1CCN(CC(O)Cn2c3ccccc3c3ccccc32)CC1 (stereo not drawn)	28µM*	-5%	0%	-20%	-10%	0%
Cc1ccc(NC(=O)CN2CCN(S(=O)(=O)c3cccs3)CC2)cc1S(=O)(=O)N(C)C	32µM*	-11%	-9%	-11%	2%	-1%
